Source: the supplement of paper PMC6555819

Tests used:
Assay in all cases: PBM binding z-score (relative to random genomic background probes); higher = stronger binding; sequences stand for … in GC…GCGATTGACAGCGTAGAATGAAGG
[1] = tested on: FXR:RXRa (NR concentration 270 nM, RXRa partner concentration 90 nM)
Summary of the method: (§1)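 Ligand-free nuclear receptor dimers were applied to custom Agilent 4×180K protein-binding microarrays whose double-stranded probes carried direct-repeat seeds, single-nucleotide variants, half-site ablations and random human genomic background sequences in 34-nt variable regions. Incubation lasted 1 h. Binding z-scores were computed against the random background probes from regression-normalized fluorescence.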

[2] = tested on: LXRa:RXRa (NR concentration 270 nM, RXRa partner concentration 90 nM)
Summary of the method: as §1

[3] = tested on: LXRa homodimer (NR concentration 270 nM)
Summary of the method: as §1

[4] = tested on: LXRb:RXRa (NR concentration 270 nM, RXRa partner concentration 90 nM)
Summary of the method: as §1

[5] = tested on: LXRb homodimer (NR concentration 270 nM)
Summary of the method: as §1

[6] = tested on: PPARa:RXRa (NR concentration 270 nM, RXRa partner concentration 90 nM)
Summary of the method: as §1

[7] = tested on: PPARg:RXRa (NR concentration 180 nM, RXRa partner concentration 90 nM)
Summary of the method: as §1

[8] = tested on: PPARg:RXRa 270nM:90nM, anti-RXR (NR concentration 270 nM, RXRa partner concentration 90 nM)
Summary of the method: as §1

[9] = tested on: PPARg:RXRa 30nM:10nM, anti-RXR (NR concentration 30 nM, RXRa partner concentration 10 nM)
Summary of the method: as §1

[10] = tested on: PPARg:RXRa 90nM:30nM, anti-RXR (NR concentration 90 nM, RXRa partner concentration 30 nM)
Summary of the method: as §1

[11] = tested on: PPARg:RXRa DBDmut IVT, anti-RXR (DBD mutation: RXRa K156A/R161A, NR concentration 270 nM, RXRa partner concentration 90 nM)
Summary of the method: as §1

[12] = tested on: PPARg:RXRa IVT, anti-PPARg (NR concentration 270 nM, RXRa partner concentration 90 nM)
Summary of the method: as §1

[13] = tested on: PPARg DBDmut:RXRa IVT, anti-PPARg (DBD mutation: PPARg1 K132A/R137A, NR concentration 270 nM, RXRa partner concentration 90 nM)
Summary of the method: as §1

[14] = tested on: PPARg DBDmut IVT, anti-PPARg (DBD mutation: PPARg1 K132A/R137A, NR concentration 270 nM)
Summary of the method: as §1

[15] = tested on: PPARg homodimer (NR concentration 180 nM)
Summary of the method: as §1

[16] = tested on: PXR:RXRa (NR concentration 270 nM, RXRa partner concentration 90 nM)
Summary of the method: as §1

[17] = tested on: PXR homodimer (NR concentration 270 nM)
Summary of the method: as §1

[18] = tested on: RARa:RXR (NR concentration 270 nM, RXRa partner concentration 90 nM)
Summary of the method: as §1

[19] = tested on: RARa homodimer (NR concentration 270 nM)
Summary of the method: as §1

[20] = tested on: RARb:RXRa (NR concentration 270 nM, RXRa partner concentration 90 nM)
Summary of the method: as §1

Sequence | PBM binding z-score [1] | PBM binding z-score [2] | PBM binding z-score [3] | PBM binding z-score [4] | PBM binding z-score [5] | PBM binding z-score [6] | PBM binding z-score [7] | PBM binding z-score [8] | PBM binding z-score [9] | PBM binding z-score [10] | PBM binding z-score [11] | PBM binding z-score [12] | PBM binding z-score [13] | PBM binding z-score [14] | PBM binding z-score [15] | PBM binding z-score [16] | PBM binding z-score [17] | PBM binding z-score [18] | PBM binding z-score [19] | PBM binding z-score [20]
TCGAGTAGCTTAGGGGCATTCAGAATGGCGTCGA | -0.301 | -0.0309 | -0.497 | 0.0994 | -1.06 | 0.246 | -0.362 | 0.211 | 0.569 | 0.263 | 0.336 | -0.404 | -0.673 | -0.923 | -0.986 | 0.0972 | -0.797 | 0.217 | -1.45 | 0.238
CGAACTGGGTCAAGGACAGTGAATCTCCGCACGC | 2.51 | 1.36 | -0.258 | 1.24 | -0.484 | 4.39 | 6.95 | 6.03 | 2.89 | 5.37 | 7.45 | 7.82 | 5.86 | 3.4 | 1.92 | 1.28 | -0.104 | 1.94 | 0.123 | 3.39
ATATGTAGGTTAAGGGTCATTCGGGTTGGTTCGC | 5.36 | 4.83 | 3.47 | 4.62 | 1.81 | 6.53 | 12.2 | 10.3 | 11.7 | 12.2 | 7.7 | 8.1 | 6.59 | 4.92 | 8.66 | 6.02 | 3.75 | 6.67 | 3.12 | 3.43
CCTTACGGGTCACGAGGGTATAGCACGACGAGCG | 6.44 | 4.54 | -0.0656 | 3.48 | -0.518 | 5.73 | 6.45 | 6.17 | 2.67 | 5.26 | 3.29 | 5.07 | 0.569 | 0.0491 | 2.12 | 4.23 | -0.0662 | 4.88 | 0.889 | 4.44
CCTAGCAGGCCAATCTGGGTCACTCCAGGCTTGA | 0.645 | 1.09 | -0.166 | 0.329 | -1.31 | 2.6 | 1.99 | 2.05 | -0.235 | 1.03 | 4.25 | 4.76 | -0.633 | -1.01 | 0.639 | 0.543 | -0.635 | 0.754 | -0.716 | 1.48
AGAACCAGGGCACGCTGAGTTGATAGCAGAGTAG | -0.172 | 0.136 | -0.611 | -0.397 | -1.03 | 1.29 | 1.55 | 1.19 | -0.116 | 0.466 | 4.22 | 3.95 | 0.0191 | -0.605 | -0.0465 | 0.357 | -0.341 | 0.14 | -0.234 | 1.34
ATATGTAAGTTAAGGGTCATTCAGGTTGGTTCGC | 4.42 | 4.64 | 3.27 | 4.11 | 1.56 | 5.03 | 6.82 | 7.16 | 6.71 | 7.81 | 1.13 | 3.7 | 1.79 | 1.39 | 4.41 | 5.17 | 2.93 | 4.86 | 1.97 | 3.42
